From PubChem
Pf Dd2 inh: blocks growth of Plasmodium falciparum Dd2 parasites. P. falciparum Dd2 growth, SYBR Green, 72 h; stronger effect = lower value. AID 1159554. 94,000 compounds, 2.3% hits. activity change, % at 10 µM; in the data active means activity change below about -80%; inconclusive means no clear call, values can overlap the other calls
T cruzi growth-1: T. cruzi proliferation inhibition | AID 624255 | inhibition, % at 8.34 µM | T. cruzi beta-gal in NIH3T3, GalScreen luminescence, 90 h | 77,000 compounds, 5.9% hits;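 active means mean inhibition above about 93%, with at least 55% of replicates each passing it, limit read from the data, passing the limit was not always enough; inconclusive means only one of those two conditions holds; inactive means neither condition holds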
C diff HTS: inhibitors of Clostridium difficile growth | growth activity, negative = inhibition, % at 16 µg/mL (by protocol) | 86,000 compounds, 0.25% hits | Clostridium difficile clinical isolate growth, OD600, 24 h; stronger effect = lower value;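 active means mean growth activity at or below -80% and every replicate also at or below -80%; inconclusive means mean at or below -80% but some replicate above -80%; inactive means mean growth activity above -80%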
T cruzi growth-2: inhibitors of T. cruzi proliferation; shares compounds with T cruzi growth-1; T. cruzi beta-gal in NIH3T3, GalScreen luminescence, 90 h; inhibition, % at 8.35 µM; 5,600 compounds, 72% hits; AID 651739;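 active means mean replicate inhibition above about 95% and at least 55% of replicates individually reaching it, limit read from the data; inconclusive means only one of the two criteria is met; inactive means neither criterion is met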
T cruzi growth-3: inhibitors of T. cruzi proliferation; shares compounds with T cruzi growth-1; T. cruzi beta-gal in NIH3T3, GalScreen luminescence, 90 h; inhibition, % at 2.09 µM; 5,600 compounds, 21% hits;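 active means mean inhibition above about 95%, with at least 55% of replicates also reaching it, limit read from the data; inconclusive means meets just one of the two conditions; inactive means meets neither condition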
NIH3T3 tox: cytotoxicity in mouse NIH/3T3 fibroblasts. shares compounds with T cruzi growth-1. NIH/3T3 viability, CellTiter-Glo ATP luminescence, 90 h. cytotoxicity (signal decrease), % at 8.35 µM. 5,600 compounds, 14% hits. AID 651742;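 active means mean signal decrease across replicates above about 35% based on untreated-well scatter, with enough replicates individually passing, limit read from the data; inconclusive means no rule stated though some were filed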
3T3 cytotox 2: kills mouse NIH/3T3 fibroblasts; NIH/3T3 viability, CellTiter-Glo ATP luminescence, 90 h; inhibition, % at 24.9 µM; AID 651744; shares compounds with T cruzi growth-1; 5,600 compounds, 56% hits;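 active means mean loss of cell viability signal at or above a set limit, and enough replicates individually reaching it; inconclusive means meets only the mean limit or only the replicate share; inactive means meets neither condition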
Of the large screens only hits and unclear results are named; the others gave an inactive call (follow-up assays come after a bar, where shown); ! = not confirmed by another sample. This is a sample that favours compounds with a hit; in the whole collection about 6.8% have one here.

C[C@H](CO)N1C[C@H](C)[C@H](CN(C)C(=O)NC2CCCCC2)OCCCC[C@H](C)Oc2ccc(NS(=O)(=O)c3ccccc3)cc2C1=O	T cruzi growth-1 94 | T cruzi growth-2 inconclusive | T cruzi growth-3 inactive | NIH3T3 tox inactive | 3T3 cytotox 2 inactive
C[C@H]1CN([C@@H](C)CO)S(=O)(=O)c2ccc(C#CC3CCCC3)cc2O[C@H]1CN(C)Cc1cccnc1	T cruzi growth-1 117 | T cruzi growth-2 103 | T cruzi growth-3 inactive | NIH3T3 tox inactive | 3T3 cytotox 2 104
O=C(Nc1ccc(F)cc1)N1CCCCN2[C@@H](CO)[C@H](c3ccc(C#Cc4ccccc4)cc3)[C@@H]2C1	Pf Dd2 inh inconclusive, T cruzi growth-1 123 | T cruzi growth-2 99 | T cruzi growth-3 111 | NIH3T3 tox 117 | 3T3 cytotox 2 105
CN1C(=O)c2cc(NC(=O)c3ccc(F)c(F)c3)ccc2OC[C@H]2O[C@H](CC(=O)N[C@H]3CCN(Cc4ccccc4)C3)CC[C@@H]21	T cruzi growth-1 108 (no result: Pf Dd2 inh) | T cruzi growth-2 inactive | T cruzi growth-3 inactive | NIH3T3 tox inactive | 3T3 cytotox 2 inactive
Cc1ccc(S(=O)(=O)N(C)C[C@@H]2Oc3ccc(NC(=O)Cc4cn(C)c5ccccc45)cc3CC(=O)N([C@@H](C)CO)C[C@@H]2C)cc1	none
COc1ccc2c3c([nH]c2c1)[C@H](CO)N(Cc1ccccc1)CC31CN(CC2CC2)C1	none (no result: T cruzi growth-1)
N#C[C@@H]1N[C@@H](CO)[C@H]1c1ccc(C#CC2CCCC2)cc1	T cruzi growth-1 inconclusive | T cruzi growth-2 inactive | T cruzi growth-3 inactive | NIH3T3 tox inactive | 3T3 cytotox 2 inactive
C[C@H](CO)N1C[C@H](C)[C@H](CN(C)S(=O)(=O)c2ccccc2)Oc2ncc(C#Cc3ccc(C(F)(F)F)cc3)cc2C1=O	T cruzi growth-1 92 | T cruzi growth-2 107 | T cruzi growth-3 inactive | NIH3T3 tox inactive | 3T3 cytotox 2 32
COc1ccc2c3c(n(C)c2c1)[C@@H](CO)N(Cc1ccc(F)cc1)CC31CN(CC2CC2)C1	none (no result: T cruzi growth-1)
C[C@@H]1CCCCO[C@@H](CN(C)S(=O)(=O)c2cn(C)cn2)[C@@H](C)CN([C@@H](C)CO)C(=O)c2cc(NC(=O)Nc3ccc4c(c3)OCO4)ccc2O1	none
C[C@@H]1CN([C@H](C)CO)C(=O)c2c(c3ccccc3n2C)-c2ccccc2CO[C@H]1CN(C)C(=O)Nc1ccc2c(c1)OCO2	none
O=S(=O)(c1ccc(F)cc1)N1C[C@H]2[C@@H](c3ccccc31)[C@H](CO)N2Cc1ccccc1Cl	T cruzi growth-1 108 | T cruzi growth-2 102 | T cruzi growth-3 inactive | NIH3T3 tox inactive | 3T3 cytotox 2 38
COc1ccc(-c2cnc3c(c2)C(=O)N([C@@H](C)CO)C[C@H](C)[C@H](CN(C)C(=O)CN(C)C)O3)cc1	none
CO[C@H]1CN(C)C(=O)c2cc(NC(=O)C3CCC3)ccc2OC[C@@H](C)N(Cc2cccnc2)C[C@H]1C	none (no result: C diff HTS)
C[C@H](CO)N1C[C@H](C)[C@@H](CN(C)C(=O)NC2CCCCC2)Oc2cc(C#Cc3cccc(F)c3)ccc2S1(=O)=O	none (no result: T cruzi growth-1, C diff HTS)
O=C(O)C[C@@H]1CC[C@H](NC(=O)c2ccccc2F)[C@H](CO)O1	none (no result: T cruzi growth-1)
CCc1cnc(N2[C@H](C#N)[C@@H](c3ccc(C#CC(C)C)cc3)[C@@H]2CO)s1	T cruzi growth-1 98 | T cruzi growth-2 104 | T cruzi growth-3 110 | NIH3T3 tox inactive | 3T3 cytotox 2 43
COc1ccc(NC(=O)Nc2ccc3c(c2)C(=O)N([C@@H](C)CO)C[C@H](C)[C@@H](CN(C)C(=O)Nc2ccc(C(F)(F)F)cc2)OCCCC[C@H](C)O3)cc1	Pf Dd2 inh -82, T cruzi growth-1 inconclusive | T cruzi growth-2 107 | T cruzi growth-3 110 | NIH3T3 tox inactive | 3T3 cytotox 2 inactive
COCC(=O)N1C[C@H](C)[C@@H](OC)CN(C)C(=O)c2cc(NS(C)(=O)=O)ccc2OC[C@@H]1C	none (no result: C diff HTS)
CC(C)CC#Cc1ccc2c(c1)O[C@@H](CN(C)C(=O)Nc1ccccc1F)[C@H](C)CN([C@@H](C)CO)S2(=O)=O	T cruzi growth-1 108 | T cruzi growth-2 108 | T cruzi growth-3 inactive | NIH3T3 tox inactive | 3T3 cytotox 2 101
CC(C)CC#Cc1ccc2c(c1)O[C@H](CN(C)C(=O)NC(C)C)[C@H](C)CN([C@@H](C)CO)S2(=O)=O	none
OC[C@@H]1[C@@H](c2ccc(-c3cccc(F)c3)cc2)[C@@H]2CN(Cc3cncnc3)CCCCN12	none
C[C@@H]1CCCCO[C@H](CN(C)C(=O)Nc2cccc3ccccc23)[C@@H](C)CN([C@H](C)CO)C(=O)c2cc(NC(=O)Nc3cccc4ccccc34)ccc2O1	none (no result: C diff HTS)
CCCNC(=O)Nc1ccc2c(c1)C(=O)N(C)C[C@@H](OC)[C@H](C)CN(CC1CCCC1)[C@@H](C)CO2	none (no result: Pf Dd2 inh, C diff HTS)
C[C@H](CO)N1C[C@H](C)[C@@H](CN(C)CC2CCCCC2)OCCCC[C@H](C)Oc2ccc(NC(=O)Nc3cccc4ccccc34)cc2C1=O	none
O=C(Nc1ccccc1F)N1CCCCN2[C@H](CO)[C@H](c3ccc(C4=CCCC4)cc3)[C@H]2C1	T cruzi growth-1 103 | T cruzi growth-2 inactive | T cruzi growth-3 inactive | NIH3T3 tox inactive | 3T3 cytotox 2 103
C[C@@H]1CN([C@H](C)CO)C(=O)c2cc(NC(=O)C3CCCCC3)ccc2O[C@@H](C)CCCCO[C@H]1CN(C)S(=O)(=O)c1ccc(F)cc1	none
CC(C)NC(=O)Nc1ccc2c(c1)C(=O)N([C@H](C)CO)C[C@@H](C)[C@@H](CN(C)S(=O)(=O)c1ccc(Cl)cc1)OCCCC[C@@H](C)O2	T cruzi growth-1 98 | T cruzi growth-2 96 | T cruzi growth-3 inactive | NIH3T3 tox inactive | 3T3 cytotox 2 24
O=C(C[C@H]1CC[C@H]2[C@@H](COC[C@H](O)CN2Cc2ccc3c(c2)OCO3)O1)Nc1ccc(-c2ccccc2)cc1	T cruzi growth-1 104 | T cruzi growth-2 98 | T cruzi growth-3 inactive | NIH3T3 tox inactive | 3T3 cytotox 2 57
C[C@@H]1CN([C@@H](C)CO)C(=O)Cc2cc(NC(=O)Nc3ccc(F)cc3)ccc2O[C@H]1CN(C)Cc1ccc(C(=O)O)cc1	none
CN1c2ccc(Br)cc2[C@@H]2[C@@H](CCN2S(=O)(=O)c2ccc(F)cc2)[C@H]1CO	none
CN1CCN(C(=O)C[C@H]2CC[C@H]3[C@@H](COC[C@H](O)CN3Cc3ccc4c(c3)OCO4)O2)CC1	none (no result: C diff HTS)
C[C@H](NC(=O)C[C@@H]1C=C[C@@H](NC(=O)Nc2ccc3c(c2)OCO3)[C@@H](CO)O1)c1ccccc1	none (no result: T cruzi growth-1)
CC(C)C#Cc1cnc2c(c1)C(=O)N([C@H](C)CO)C[C@@H](C)[C@@H](CN(C)C(=O)Nc1ccccc1F)O2	none (no result: C diff HTS)
